# Mac1 fbg enh: enhancers of CD11b/CD18 adhesion to fibrinogen, primary screen, K562 cells, luminescence. ATPlite luminescence. activation, % at 10 µM. hit rate 0.07% among 93,000;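 active = 10 µM primary screen giving 50% or more activity, confirmed by 40% or more on retest at that dose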
# Mac1 fbg inh: inhibitors of CD11b/CD18 adhesion to fibrinogen, primary screen, K562 cells, luminescence. Integrin beta-2 (Homo sapiens) + Integrin alpha-M (Homo sapiens), P05107+P11215. ATPlite luminescence; Mn2+ added to activate the integrin. inhibition, % at 10 µM. hit rate 0.54% among 93,000;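 active = primary inhibition of 50% or more at 10 µM, then 40% or more on retest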
# ERa coact pot: enhancers of ERα–SRC-1 coactivator binding, primary screen, biochemical, TR-FRET, ERα LBD, low estradiol; TR-FRET ERalpha-LBD/SRC-Cy5 coactivator binding, 2 h; 100 = basal binding, no effect; hit rate 1.3% among 86,000; Estrogen receptor (Homo sapiens), P03372; coactivator binding (% of control), % at 25.6 µM; in the data active = activity above about 200%;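 note: binding measured in presence of low estradiol as agonist stimulus; 0% = peptide alone without receptor and 100% = receptor with peptide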
# ERb SRC1 inh: inhibitors of ERβ-SRC1 coactivator interaction, primary screen, biochemical, TR-FRET, ERβ LBD, SRC-1 peptide | inhibition, % at 25.6 µM | hit rate 1.3% among 86,000 | AID 633, 2007 | TR-FRET ER-beta LBD / SRC1-Cy5 peptide binding; receptor agonist-loaded with 1 µM estradiol;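 active = compounds whose percent inhibition of the receptor-coactivator binding signal exceeds about 50% in the single-dose screen, limit read from the data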;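 note: 0% = receptor plus peptide wells without compound and 100% = peptide-only wells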
# FAK inh: FAK kinase inhibitors, primary screen, biochemical; Focal adhesion kinase 1 (Homo sapiens), Q05397; biochemical FAK kinase activity assay; inhibition, %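 (tested at 7 µM)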; hit rate 0.84% among 97,000; in the data active = inhibition above about 19%;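 note: 0% = DMSO and 100% = reference compound high control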
# Target sequence (Q05397 whole entry, looked up): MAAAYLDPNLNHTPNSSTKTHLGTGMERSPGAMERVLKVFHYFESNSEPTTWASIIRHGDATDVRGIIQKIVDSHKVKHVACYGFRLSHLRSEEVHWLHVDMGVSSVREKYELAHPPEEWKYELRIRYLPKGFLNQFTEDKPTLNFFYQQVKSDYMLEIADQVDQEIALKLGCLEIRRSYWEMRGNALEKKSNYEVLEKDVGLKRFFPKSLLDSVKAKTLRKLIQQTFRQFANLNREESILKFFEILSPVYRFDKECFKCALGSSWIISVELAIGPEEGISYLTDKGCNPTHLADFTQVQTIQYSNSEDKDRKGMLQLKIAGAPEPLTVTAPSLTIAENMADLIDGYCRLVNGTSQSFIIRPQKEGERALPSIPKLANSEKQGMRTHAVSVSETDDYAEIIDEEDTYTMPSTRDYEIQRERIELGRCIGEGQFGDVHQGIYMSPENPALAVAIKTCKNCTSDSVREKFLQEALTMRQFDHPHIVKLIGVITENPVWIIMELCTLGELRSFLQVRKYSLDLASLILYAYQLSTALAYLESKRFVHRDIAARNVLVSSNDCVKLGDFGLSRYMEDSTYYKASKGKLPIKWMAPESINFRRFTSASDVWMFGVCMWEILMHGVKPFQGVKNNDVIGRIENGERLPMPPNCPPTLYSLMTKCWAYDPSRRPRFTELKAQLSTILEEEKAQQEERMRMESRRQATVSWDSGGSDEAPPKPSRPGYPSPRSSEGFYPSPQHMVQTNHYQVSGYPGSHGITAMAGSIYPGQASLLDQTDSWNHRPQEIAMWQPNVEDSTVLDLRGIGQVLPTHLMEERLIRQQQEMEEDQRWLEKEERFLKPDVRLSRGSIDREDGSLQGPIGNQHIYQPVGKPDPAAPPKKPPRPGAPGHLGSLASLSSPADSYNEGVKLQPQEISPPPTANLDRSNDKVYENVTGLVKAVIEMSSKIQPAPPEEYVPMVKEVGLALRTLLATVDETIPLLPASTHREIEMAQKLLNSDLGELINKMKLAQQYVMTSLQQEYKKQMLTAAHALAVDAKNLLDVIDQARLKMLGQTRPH
# ERa SRC1 inh: ERα–SRC-1 coactivator interaction inhibitors, primary screen, biochemical, TR-FRET, ERα LBD, estradiol-bound; Estrogen receptor (Homo sapiens), P03372; TR-FRET ER-alpha LBD / SRC-1 peptide; inhibition, % at 25.6 µM; hit rate 1.7% among 86,000; AID 629, 2007; in the data active = inhibition above about 50%;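 note: 0% = receptor plus peptide control and 100% = peptide only without receptor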
# Active calls of the source: *; nt = no result shown; [ ] = remark or other dose. Sampled rows, rich in hits. Any-hit rate of the full collection: about 3.5%.
SMILES,Mac1 fbg enh,Mac1 fbg inh,ERa coact pot,ERb SRC1 inh,FAK inh,ERa SRC1 inh
CCn1cc(C(=O)NC(=S)Nc2cccc(O)c2)cn1,-2,-3,nt,nt,-1,nt
Cc1cccc(Nc2nn3c(=O)c4ccccc4nc3s2)c1,6,15,221*[fluorescence artefact?],58*[fluorescence artefact?],-25,66*[fluorescence artefact?]
O=C(COC(=O)C(O)c1ccccc1)c1ccc2c(c1)OCCO2 (stereo not given),nt,nt,421*,4,2,-18
CC1CCCC(C)N1C(=O)CSc1nnc(-c2cccs2)o1 (stereo not given),-1,-1,103,2,2,11
C[C@]12CC[C@@H]3c4ccc(O)cc4[C@@H](O)C[C@H]3[C@@H]1CC[C@@H]2O,nt,nt,530*,12,nt,0
CC(C)C(=O)Nc1ccc(C(=O)NC2CCSC2=O)cc1 (stereo not given),4,-2,204*,8,-3,15
COc1ccc(C(=O)Nc2nnc(-c3cccs3)s2)cc1,3,6,nt,nt,0,nt
CC1(C)CCCC2=C1CC1C(=O)N(O)C(=O)C1C2 (stereo not given),-5,-11,119,89*,2,0
N#Cc1c(SCC(N)=O)nsc1SCc1ccccc1Cl,nt,nt,105,99*[fluorescence artefact?],-4,11
CCc1ccccc1NC(=O)c1cc2ncc(Br)cn2n1,0,-1,81,54*,-1,60*[fluorescence artefact?]
O=C(NCc1ccc2c(c1)OCO2)c1cc2ccccc2o1,-2,-2,nt,nt,4,nt
O=c1cc(N2CCN(c3ccccc3)CC2)[nH]c(=O)n1-c1ccccc1Cl,0,-18,163,-1,-1,0
Cc1c(C(=O)N2CCN(c3ccccn3)CC2)sc2ncnc(N3CCN(c4ccccc4)CC3)c12,nt,nt,207*[fluorescence artefact?],17,3,2
COc1ccc(CCNc2nc(-c3sc(C)nc3C)cs2)cc1OC,-7,60*,107,2,-1,1
c1ccc(Cn2nnc3c(NCc4ccc5c(c4)OCO5)nc(C4CC4)nc32)cc1,12,7,56,43,-3,79*[fluorescence artefact?]
Cc1ccccc1C(=O)/C(C#N)=N/Nc1c(C)n(C)n(-c2ccccc2)c1=O,1,0,nt,nt,nt,nt
Cc1ccc(C(=O)c2ccc([N+](=O)[O-])cc2)c(C)c1,-1,-4,93,-4,2,-2
COc1cc(NC(=O)CN2CCC(C)CC2)c(C)cc1[N+](=O)[O-],-1,-5,nt,nt,nt,nt
CC(=O)Nc1ccc(-c2nnc(SCC(=O)n3c4c(c5ccccc53)CCCC4)n2C)cc1,89,-12,256*,-15,9,-24
CCCCn1c(CN2CCN(c3cccc(Cl)c3)CC2)nc2c1c(=O)[nH]c(=O)n2C,nt,nt,89,-32,1,-17
CCOC(=O)c1c(C)oc2c1c(C(c1cccnc1)N1CCN(C)CC1)c(O)c1ccccc12 (stereo not given),-3,45,51,64*[fluorescence artefact?],nt,77*[fluorescence artefact?]
O=c1c2ccccc2sc2ccc(Cl)cc12,-3,16,nt,nt,nt,nt
CSc1nc2ccc(NS(=O)(=O)c3ccc(Cl)s3)cc2s1,-12,82*,98,5,-22,11
NC(=O)c1c(NC(=O)c2cc3ccccc3o2)sc2c1CCC2,1,35,197,53*,-10,62*
Clc1ccc2nc(CSc3nnc(-c4c[nH]c5ccccc45)o3)cn2c1,nt,nt,261*[fluorescence artefact?],42,nt,31
SMILES,Mac1 fbg enh,Mac1 fbg inh,ERa coact pot,ERb SRC1 inh,FAK inh,ERa SRC1 inh
COc1ccc(C(=O)c2ccc(N3CCN(C(=O)c4ccc(F)cc4)CC3)c(F)c2)cc1Br,-5,49,292*[fluorescence artefact?],22,2,24
CCC(C)(C)n1nnnc1CN1CCC(NC(=O)c2ccc(Br)cc2)CC1,nt,nt,101,-19,0,-26
Cc1cc(-c2ccccc2)nc2cc(C(=O)N(Cc3ccccc3)Cc3ccccc3)nn12,nt,nt,204*,-6,0,-11
COc1ccc(NC(=O)CSc2nnnn2-c2ccc(OC)cc2)cc1,-4,10,100,-1,1,-10
CN(C)c1ccc(NC(=O)CN2C(=O)CC(c3ccccc3)=Nc3ccccc32)cc1,56,-13,38,66*[fluorescence artefact?],12,93*[fluorescence artefact?]
c1ccc(Nc2ncnc3sc4c(c23)CCC4)cc1,nt,nt,nt,nt,12,nt
C=CCn1c(SCCC(=O)O)nnc1-c1cccs1,nt,nt,108,-1,1,-3
O=C(O)c1cnc(-c2ccccc2)nc1Sc1cccc(Cl)c1,-6,62*,nt,nt,-8,nt
COc1ccc(Nc2nc3ccccc3n3cnnc23)cc1,-1,4,105,17,0,-4
COc1ccc(NC(=O)c2ccco2)cc1NC(=O)c1ccco1,2,6,113,2,nt,11
O=S(=O)(NCC1CCCO1)c1cccc2nsnc12 (stereo not given),-4,-16,65,15,-4,-3
CCC(c1nnnn1C(C)(C)CC)N(CCCO)Cc1cc2cccc(C)c2[nH]c1=O (stereo not given),4,-7,114,0,4,4
CCC(C)NC(=O)CS(=O)Cc1nc(-c2cccc(C)c2)oc1C (stereo not given),0,1,120,-10,3,-11
Cc1cc(OCC(=O)NCCN2CCOCC2)cc(C)c1Br,-6,-3,97,-12,-2,-4
COc1ccc(C2CC(c3c(Cl)cccc3Cl)n3nc(N)nc3N2)cc1 (stereo not given),-5,-6,113,2,-1,-5
CN(C)c1ccc(C2C=C(c3ccc(Cl)cc3OC(F)F)Nc3ncnn32)cc1 (stereo not given),3,3,61,17,nt,21
c1cc2c3c(cccc3c1)C(N1CCN(C3=Nc4cccc5cccc3c45)CC1)=N2,nt,nt,203*[fluorescence artefact?],10,14,34
CC(C)OC(=O)CSc1nnc(Cc2ccccc2)n1C,-2,-2,95,6,-2,2
O=c1c2cc(N3CCOCC3)ccc2[nH]c(=S)n1Cc1ccco1,4,-3,99,51*,nt,47
N#Cc1c2n(c(=S)n(-c3ccccn3)c1=O)CCCCC2,3,-10,79,52*[fluorescence artefact?],1,14
CCCCC(c1nnnn1C1CCCC1)N1CCN(C(=O)c2ccco2)CC1 (stereo not given),1,-13,99,1,6,4
COc1ccc(S(=O)(=O)N(CC(=O)N/N=C/c2cccs2)c2cc(C)cc(C)c2)cc1OC,4,-24,nt,nt,-1,nt

# Screening results deposited in PubChem BioAssay by several laboratories.
